Measurements reported in PubChem BioAssay (EPA / NIEHS).
Records with an inconclusive call do not appear. Active and inactive are the calls of the source. Rule for the calls: active = hit-call score of the fitted dose curve at least 0.9, where 1 is the maximum; inconclusive = response in the unintended direction; inactive = score below 0.9.

Columns and labels:
[1] = molecular target: Nuclear receptor subfamily 1 group I member 2 (Mus musculus) (UniProt O54915); experiment: ATG_mPXR_XSP1: Attagene TRANS-FACTORIAL Multi-Species (XSP1) HepG2 Assay for mouse Pregnane X Receptor (PXR) (AID 2283803)
In short: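 Transiently transfected HepG2 cells expressing a receptor-Gal4 chimera drive a GAL4-UAS reporter; 3 nM 6-alpha-fluorotestosterone included. Reporter mRNA read 24 h post-dose by RT-PCR and capillary electrophoresis; gain of signal relative to DMSO.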

[2] = molecular target: frog Thyroid hormone Receptor alpha (TRa), thra-a (gene 397942) (UniProt P15204); experiment: ATG_frTRa_XSP1: Attagene TRANS-FACTORIAL Multi-Species (XSP1) HepG2 Assay for frog Thyroid hormone Receptor alpha (TRa) (AID 2283804)
In short: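 HepG2 cells transiently transfected with frog TRa-GAL4 chimeric reporter units, dosed 24 hr with 3 nM 6-alpha-fluorotestosterone present; reporter mRNA quantified by RT-PCR, fluorescent labelling and capillary electrophoresis, gain of signal versus DMSO.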

[3] = molecular target: human Thyroid hormone Receptor alpha (TRa), THRA (gene 7067) (UniProt P10827); experiment: ATG_hTRa_XSP1: Attagene TRANS-FACTORIAL Multi-Species (XSP1) HepG2 Assay for human Thyroid hormone Receptor alpha (TRa) (AID 2283805)
In short: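 HepG2 cells transiently transfected with GAL4-UAS reporter units expressing chimeric NR-Gal4 proteins, dosed 24 hours with 3 nM 6-alpha-fluorotestosterone present. Reporter mRNA measured by RT-PCR and capillary electrophoresis; gain of signal fitted versus DMSO.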

[4] = system: turtle Thyroid Hormone Receptor, alpha (TRa), gene 101949057; experiment: ATG_trTRa_XSP1: Attagene TRANS-FACTORIAL Multi-Species (XSP1) HepG2 Assay for turtle Thyroid Hormone Receptor, alpha (TRa) (AID 2283806)
In short: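 HepG2 cells transiently transfected with GAL4-UAS reporter units and chimeric receptor-Gal4 constructs, with 3 nM 6-alpha-fluorotestosterone present. Reporter mRNA was quantified 24 h after dosing by RT-PCR, 6-FAM labelling and capillary electrophoresis; gain of signal versus DMSO.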

[5] = molecular target: zebrafish Thyroid Hormone Receptor alpha (TRa), thraa (gene 30670) (UniProt Q98867); experiment: ATG_zfTRa_XSP1: Attagene TRANS-FACTORIAL Multi-Species (XSP1) HepG2 Assay for zebrafish Thyroid Hormone Receptor alpha (TRa) (AID 2283807)
In short: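 HepG2 cells transiently transfected with GAL4-UAS reporter units including a zebrafish TRa–Gal4 chimera, dosed 24 h with 3 nM 6-alpha-fluorotestosterone present. Reporter mRNA quantified by RT-PCR and capillary electrophoresis; gain versus DMSO.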

[6] = molecular target: human Thyroid hormone Receptor beta (TRb), THRB (gene 7068) (UniProt P10828); experiment: ATG_hTRb_XSP1: Attagene TRANS-FACTORIAL Multi-Species (XSP1) HepG2 Assay for human Thyroid hormone Receptor beta (TRb) (AID 2283808)
Description: ATG_XSP1_multi-species_TRANS is a cell-based, multiplexed assay created by modifying the existing Attagene TRANS-FACTORIAL system to include a panel of nuclear receptors from some or all the following species: human (Homo sapiens), mouse (Mus musculus), frog (Xenopus laevis), zebrafish (Danio rerio), chicken (Gallus gallus), and turtle (Chrysemys picta). The ECOTOX-FACTORIAL format uses HepG2, a human liver cell line, with measurements taken at 24 hours after chemical dosing in a 24-well plate. Xsp1 included 3 nM 6-alpha-fluorotestosterone to partially stimulate the androgen receptor.ATG_hTRb_XSP1 is one of 29 assay components measured or calculated from the ATG_XSP1_multi-species_TRANS assay. It is designed to make measurements of mRNA induction, a form of inducible reporter, as detected with fluorescence intensity signals by Reverse transcription polymerase chain reaction (RT-PCR) and Capillary electrophoresis technology.The assay endpoint ATG_hTRb_XSP1 was analyzed in the positive analysis fitting direction relative to DMSO as the negative control and baseline of activity. Using a type of inducible reporter, measures of mRNA for gain-of-signal activity can be used to understand the reporter gene at the transcription factor-level as they relate to the gene TR. Furthermore, this assay endpoint can be referred to as a primary readout, because this assay has produced multiple assay endpoints where this one serves a reporter gene function. […]
Human liver HepG2 cells are transiently transfected with multiple reporter transcription units (MRTUs) in 6-well plates using FuGene 6 reagent (Roche; 3 ml FuGene/1 mg DNA). […] A major difference between the CIS and TRANS system is that in CIS activities of endogenous TFs are measured, whereas the TRANS assay evaluates changes in activities of exogenous, chimeric NR-Gal4 proteins. […] The fragments were purified using Qiaquick PCR columns (Qiagen), analyzed on an ABI 3130xL genetic analyzer (Applied Biosystems) with peak positions identified by using a set of X-rhodamine (ROX)-labeled MapMarker1000 molecular weight standards (BioVentures). […]

[7] = molecular target: zebrafish Thyroid Hormone Receptor beta (TRb), thrb (gene 30607) (UniProt Q9PVE4); experiment: ATG_zfTRb_XSP1: Attagene TRANS-FACTORIAL Multi-Species (XSP1) HepG2 Assay for zebrafish Thyroid Hormone Receptor beta (TRb) (AID 2283809)
In short: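 HepG2 cells transiently transfected with multiplexed GAL4-UAS reporter units expressing chimeric zebrafish TRb–Gal4. Dosed 24 h with 3 nM 6-alpha-fluorotestosterone present; reporter mRNA measured by RT-PCR, HpaI digestion and capillary electrophoresis; gain of signal versus DMSO.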

[8] = ATG_XTT_Cytotoxicity_XSP1: Cytotoxicity Assessment in the Attagene TRANS-FACTORIAL Multi-Species (XSP1) HepG2 Assay (AID 2283810)
In short: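 XTT viability readout taken at 24 hours post-dosing in HepG2 liver cells co-treated with 3 nM 6-alpha-fluorotestosterone. Signal loss relative to DMSO controls reflects cytotoxicity.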

[9] = ATG_M_06_XSP2: Attagene TRANS-FACTORIAL Multi-Species (XSP2) HepG2 Assay for M06 Transcription Factor (Internal Marker) (AID 2283811);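 note: hits are increases in signal above the DMSO baseline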
In short: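 HepG2 cells transiently transfected with GAL4-UAS multiple reporter units, medium containing 3 nM 6-alpha-fluorotestosterone and 1.5 nM norgestrel; reporter mRNA measured 24 hours post-dosing by RT-PCR and capillary electrophoresis. Internal background marker, gain of signal vs DMSO.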

[10] = system: turtle Estrogen Receptor (ERa), gene 101933533; experiment: ATG_trERa_XSP2: Attagene TRANS-FACTORIAL Multi-Species (XSP2) HepG2 Assay for turtle Estrogen Receptor (ERa) (AID 2283812);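 note: human HepG2 liver cells transiently expressing turtle ERa-Gal4 chimeric receptor; actives raise reporter signal above DMSO so AC50 reflects agonist activity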
In short: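 HepG2 cells transiently transfected with GAL4-UAS reporter units expressing turtle ERa-Gal4 chimera. Reporter mRNA measured after 24 h dosing by RT-PCR, fluorescent labelling and capillary electrophoresis; gain of signal fitted versus DMSO.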

Measured: AC50

Chain of human Thyroid hormone Receptor beta (TRb), THRB (gene 7068) (P10828 whole entry, looked up): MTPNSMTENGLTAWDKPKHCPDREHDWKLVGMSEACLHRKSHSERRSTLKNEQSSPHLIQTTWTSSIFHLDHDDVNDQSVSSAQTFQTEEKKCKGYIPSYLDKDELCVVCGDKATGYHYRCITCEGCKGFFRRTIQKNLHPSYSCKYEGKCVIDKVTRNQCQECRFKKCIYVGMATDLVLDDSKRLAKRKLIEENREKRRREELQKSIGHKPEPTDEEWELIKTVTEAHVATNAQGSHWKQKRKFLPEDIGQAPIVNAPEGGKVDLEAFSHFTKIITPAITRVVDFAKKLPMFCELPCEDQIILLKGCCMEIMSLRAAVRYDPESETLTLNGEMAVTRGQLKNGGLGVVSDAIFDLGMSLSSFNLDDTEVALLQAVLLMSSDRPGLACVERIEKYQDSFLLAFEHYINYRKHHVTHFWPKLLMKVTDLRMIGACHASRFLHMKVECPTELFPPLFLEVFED
Chain of zebrafish Thyroid Hormone Receptor beta (TRb), thrb (gene 30607) (Q9PVE4 whole entry, looked up, the tested form may be a part): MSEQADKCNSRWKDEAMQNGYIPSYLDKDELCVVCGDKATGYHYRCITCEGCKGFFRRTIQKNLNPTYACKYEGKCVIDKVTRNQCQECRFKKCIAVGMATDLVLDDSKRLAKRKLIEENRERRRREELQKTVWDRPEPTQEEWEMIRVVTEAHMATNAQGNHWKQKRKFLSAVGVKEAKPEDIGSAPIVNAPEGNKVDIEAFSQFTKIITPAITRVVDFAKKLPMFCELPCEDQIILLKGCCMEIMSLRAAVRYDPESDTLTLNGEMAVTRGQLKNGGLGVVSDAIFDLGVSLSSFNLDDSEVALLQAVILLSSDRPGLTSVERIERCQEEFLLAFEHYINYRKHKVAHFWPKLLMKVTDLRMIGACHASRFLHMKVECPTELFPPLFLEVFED
Chain of human Thyroid hormone Receptor alpha (TRa), THRA (gene 7067) (P10827 whole entry, looked up, the tested form may be a part): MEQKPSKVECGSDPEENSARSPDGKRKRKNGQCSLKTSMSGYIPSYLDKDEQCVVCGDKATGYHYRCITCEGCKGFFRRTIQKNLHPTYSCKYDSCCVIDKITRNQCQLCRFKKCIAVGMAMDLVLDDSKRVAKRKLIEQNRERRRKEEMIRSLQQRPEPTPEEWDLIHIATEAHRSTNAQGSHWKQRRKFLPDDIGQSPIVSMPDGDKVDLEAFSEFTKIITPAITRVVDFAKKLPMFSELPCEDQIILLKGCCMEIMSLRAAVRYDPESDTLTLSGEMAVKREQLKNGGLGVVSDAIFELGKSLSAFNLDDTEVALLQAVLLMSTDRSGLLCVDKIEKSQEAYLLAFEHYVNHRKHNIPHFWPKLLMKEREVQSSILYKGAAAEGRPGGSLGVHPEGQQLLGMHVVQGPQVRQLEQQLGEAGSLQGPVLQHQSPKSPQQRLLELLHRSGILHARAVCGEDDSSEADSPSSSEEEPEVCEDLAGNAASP
Chain of frog Thyroid hormone Receptor alpha (TRa), thra-a (gene 397942) (P15204 whole entry, looked up, the tested form may be a part): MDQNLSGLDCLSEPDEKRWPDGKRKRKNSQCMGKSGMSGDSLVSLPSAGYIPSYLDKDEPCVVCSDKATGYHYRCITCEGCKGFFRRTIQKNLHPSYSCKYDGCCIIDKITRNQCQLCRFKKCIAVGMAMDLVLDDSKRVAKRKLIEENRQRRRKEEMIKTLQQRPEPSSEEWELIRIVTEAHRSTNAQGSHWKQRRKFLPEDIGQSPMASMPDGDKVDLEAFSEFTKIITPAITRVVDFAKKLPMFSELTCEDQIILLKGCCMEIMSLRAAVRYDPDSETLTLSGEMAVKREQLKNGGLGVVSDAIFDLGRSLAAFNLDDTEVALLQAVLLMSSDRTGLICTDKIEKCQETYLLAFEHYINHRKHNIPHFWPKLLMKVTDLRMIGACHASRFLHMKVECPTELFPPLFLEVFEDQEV
Chain of zebrafish Thyroid Hormone Receptor alpha (TRa), thraa (gene 30670) (Q98867 whole entry, looked up, the tested form may be a part): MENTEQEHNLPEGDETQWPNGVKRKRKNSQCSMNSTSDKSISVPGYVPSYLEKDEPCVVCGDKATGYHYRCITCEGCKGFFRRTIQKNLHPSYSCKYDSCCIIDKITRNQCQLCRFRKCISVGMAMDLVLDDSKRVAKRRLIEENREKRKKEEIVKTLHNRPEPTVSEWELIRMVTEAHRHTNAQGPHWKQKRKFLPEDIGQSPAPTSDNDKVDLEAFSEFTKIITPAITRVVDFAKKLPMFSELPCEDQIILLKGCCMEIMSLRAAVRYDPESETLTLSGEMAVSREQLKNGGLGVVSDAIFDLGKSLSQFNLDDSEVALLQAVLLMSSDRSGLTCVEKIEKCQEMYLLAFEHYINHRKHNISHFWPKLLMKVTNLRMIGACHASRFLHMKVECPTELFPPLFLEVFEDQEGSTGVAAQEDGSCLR
Chain of Nuclear receptor subfamily 1 group I member 2 (Mus musculus) (O54915 whole entry, looked up, the tested form may be a part): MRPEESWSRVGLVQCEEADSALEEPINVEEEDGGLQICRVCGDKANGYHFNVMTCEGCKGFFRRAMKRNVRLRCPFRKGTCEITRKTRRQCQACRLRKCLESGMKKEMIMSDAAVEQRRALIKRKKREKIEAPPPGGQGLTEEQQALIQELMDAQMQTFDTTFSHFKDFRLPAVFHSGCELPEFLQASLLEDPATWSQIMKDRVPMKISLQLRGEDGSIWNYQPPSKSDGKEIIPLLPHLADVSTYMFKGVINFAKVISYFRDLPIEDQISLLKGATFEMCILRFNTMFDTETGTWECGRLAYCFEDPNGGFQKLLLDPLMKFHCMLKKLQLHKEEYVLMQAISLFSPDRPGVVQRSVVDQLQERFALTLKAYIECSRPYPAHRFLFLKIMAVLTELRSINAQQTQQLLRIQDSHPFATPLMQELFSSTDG

CC(C)C(=O)Nc1ccc([N+](=O)[O-])c(C(F)(F)F)c1
inactive: [8] | [9] | [10]
active: [1] 27.4 µM | [2] 63.9 µM | [3] 29 µM | [4] 22.7 µM | [5] 18.3 µM | [6] 100 µM | [7] 40.2 µM

C=CCc1cc(S(=O)(=O)c2ccc(O)c(CC=C)c2)ccc1O
active: [4] 100 µM | [8] 160 µM | [10] 8.75 µM
not listed: [1] | [5]
inactive: all other assays above

CCN(CC)C(=S)SSC(=S)N(CC)CC
active: [8] 30.8 µM
not listed: [1] | [10]
inactive: all other assays above
